Only some compounds are listed: those with a hit (about 19% of all), similar ones and a draw of the others.
DT40 TDP1 CPT – qHTS for Inhibitors of human tyrosyl-DNA phosphodiesterase 1 (TDP1): qHTS in cells in presence of CPT; AID 686979, 2013; 420,000 compounds, 12% hits; chicken DT40 Tdp1-/-;hTDP1 cells + 20 nM CPT, ATP luminescence, 48 h; Potency, µM (doses to about 46.2 µM), most hits filed as inhibitors; also: nearly all actives have a fitted effect of over 55% in size
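Chicken DT40 Tdp1-/- cells complemented with human TDP1, 400 cells/well, exposed to compounds plus 20 nM camptothecin for at least 48 h at 37 C; viability read as ATP content by CellTiter-Glo luminescence.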
TDP1 cell noCPT – qHTS for Inhibitors of human tyrosyl-DNA phosphodiesterase 1 (TDP1): qHTS in cells in absence of CPT; DT40 Tdp1-/- hTDP1 cells, no CPT, ATP luminescence, 48 h; Potency, µM (highest dose often 46.2 µM), hits mostly inhibitors; 420,000 compounds, 15% hits; AID 686978, 2013; also: nearly all actives have a fitted effect of over 55% in size
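Growth of hTDP1-complemented DT40 Tdp1-knockout cells is measured by ATP luminescence after at least 48 hr compound exposure at 37 °C, with DMSO substituting for the 20 nM CPT used in the parallel screen.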
IL-1B inflam inh – qHTS for Inhibitors of Inflammasome Signaling: IL-1-beta AlphaLISA Primary Screen | THP-1 LPS/ATP IL-1B secretion, AlphaLISA, 16 h; active compounds read low | 360,000 compounds, 4.7% hits | activity change, % at 57.5 µM | AID 743279, 2014; in the data active = activity change below about -50%; inconclusive = mostly about -30% to -49%
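THP-1 cells pretreated 1 hr with compounds (up to 57.5 uM final), then stimulated with LPS (250 ng/mL final) plus ATP (1.25 mM final); secreted IL-1B measured by AlphaLISA after 16 hr, decreased signal indicating inhibition.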
HT1080 IDH1KD tx – qHTS for induction of synthetic lethality in tumor cells producing 2HG: qHTS for the HT-1080-IDH1KD cell line; HT-1080 IDH1 knockdown viability, ATP luminescence, 48 h; Potency, µM (highest dose often 46.1 µM), most hits filed as cytotoxic; 360,000 compounds, 2% hits; AID 686971, 2013
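Cytotoxicity counter-line: IDH1KD HT-1080, 48 h, CellTiter-Glo. Curves classed by r2, magnitude and activity.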
HT1080NT lethal – qHTS for induction of synthetic lethality in tumor cells producing 2HG: qHTS for the HT-1080-NT fibrosarcoma cell line; HT-1080-NT fibrosarcoma viability, CellTiter-Glo ATP luminescence, 48 h; Potency, µM (top dose mostly 46.1 µM), usual class: cytotoxic; 360,000 compounds, 1.6% hits; AID 686970, 2013;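 also: NT is the 2HG producing partner of a matched IDH1 knockdown line; nearly all actives have a fitted effect of over 55% in size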
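Fibrosarcoma NT cells, 750 per well in 5% FBS RPMI, were exposed to compound for 48 hours. Viability: CellTiter-Glo luminescence.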
Numbers stand for hits; n = inactive; u = inconclusive; x = no result shown. Unless noted, calls follow the shape of the dose curve; as a rule, active = well fitted curve in the direction sought with a large enough effect; inconclusive = small, poorly fitted or top-dose-only effect, or another doubt; inactive = no such curve, though single readings can be large; an effect the other way counts as inactive or inconclusive.

SMILES	DT40 TDP1 CPT	TDP1 cell noCPT	IL-1B inflam inh	HT1080 IDH1KD tx	HT1080NT lethal
CCOc1ccccc1NC(=O)c1cc(CC(C)C)oc1C	23µM	23µM	n	n	n
COc1ccc(-c2nnc(C3CCN(S(=O)(=O)c4ccc(C)c(C)c4)CC3)o2)cc1	u	26µM	x	x	x
C=CCOc1ccc(/C=N/NC(=O)c2c(C)nc3ccc(Cl)cn23)cc1	n	u	n	n	n
CN(Cc1ccccc1)C(=O)COC(=O)c1ccccc1NS(=O)(=O)c1cccc(N)c1	u	u	n	n	n
CCN(CC)S(=O)(=O)c1ccc(C(=O)OCCN2C(=O)c3cccc4c(N5CCOCC5)ccc(c34)C2=O)cc1	u	18µM	n	n	n
COc1ccccc1CN1C(=NC(=O)C2CCCCC2)SC2CS(=O)(=O)CC21 (centres undefined)	n	n	n	n	n
CCOC(=O)c1c(C)[nH]c(CCC(=O)NCc2ccc(CC)cc2)c1C	u	18µM	x	x	x
CCN1C(=O)[C@H]2[C@@H](c3ccc(-c4ccc(F)cc4)cc3)N[C@@](C)(C(=O)OC)[C@H]2C1=O	23.1µM	20.6µM	n	n	u
O=C(CSc1ccc(F)cc1)Nc1ccc(Br)cc1	n	18µM	n	n	n
O=C(COC(=O)CCCNC(=O)c1ccc(Cl)cc1)Nc1ccc(Br)cc1	n	n	n	n	n
Cc1ccc(N(C)C(=O)Cn2ncc3c([nH]c4ccccc43)c2=O)cc1C	12µM	u	x	x	x
Cc1ccc(NC(=O)CSc2cn[nH]n2)cc1	n	n	n	n	n
CN(C)C(=O)c1ccc(-c2ccc3ncnc(NCc4cccnc4)c3c2)cc1	n	n	x	x	x
O=C(CCN1C(=O)/C(=C/C=C/c2ccccc2)SC1=S)Nc1ccccn1	16µM	u	n	n	u
COc1ccccc1-c1cc(C(F)(F)F)nc(S(=O)(=O)CCCC(=O)O)n1	14µM	u	-87	8.9µM	11µM
O=C1Nc2ccccc2C(=O)N(c2ccc3c(c2)OCCO3)C1C(=O)NC1CC1 (centres undefined)	n	n	n	n	n
COc1ccc(CC(=O)Nc2cccc(SC)c2)cc1	u	n	n	n	n
O=C(CSc1nnnn1-c1cccc2c1CCCC2)N1CCOCC1	n	n	n	n	n
N#CCC(=O)N/N=C/c1ccc(N2N=C(c3ccccc3)CC2c2ccccc2)cc1 (centres undefined)	23µM	18µM	n	n	u
O=S1c2ccccc2Oc2ccccc21	n	n	n	n	n
COc1ccc(CS(=O)(=O)CC(C)(O)c2ccccc2)cc1 (centres undefined)	n	n	n	n	n
O=C(Cn1cnc2sc3c(c2c1=O)CCCC3)NCC(=O)Nc1ccc(F)cc1F	n	u	n	n	n
N/C(=N\OC(=O)Cc1cccs1)c1ccc(Br)cc1	n	n	n	n	n
CCOC(=O)C(=CNc1ccc(O)c(C(=O)OC)c1)C(=O)OCC	u	n	n	n	n
CCOC(=O)c1ccc2c(c1)nc(C1CCN(S(=O)(=O)c3cccs3)CC1)n2CC	15µM	u	-79	u	u
SMILES	DT40 TDP1 CPT	TDP1 cell noCPT	IL-1B inflam inh	HT1080 IDH1KD tx	HT1080NT lethal
C(=C\c1ccc2nncn2c1)/c1ccccc1	u	n	n	n	n
O=C(O)CCCNC(=O)c1nn(Cc2ccccc2)c(=O)c2ccccc12	n	n	n	n	n
COc1ccc(OC)c(C(c2c(O)nc(SC)[nH]c2=O)c2c(O)nc(SC)[nH]c2=O)c1	n	n	n	n	n
CCCN(CC1CC1)C(=S)Nc1ccccc1F	n	n	n	n	n
O=[N+]([O-])c1ccc(CN2[C@H](COCc3ccccc3)[C@@H](N3CCCC3)CS2(=O)=O)cc1	n	u	u	n	n
CCc1nc(SCC(=O)Nc2nnc(CC)s2)c2c(=O)n(C)c(=O)n(C)c2n1	6.5µM	8.2µM	n	n	n
CSc1ccc(CN2CCC(n3nccc3NC(=O)CCCc3ccccc3)CC2)cc1	23.1µM	u	u	u	u
Cc1ccc(-c2c(CN3CCN(c4cccc(C)c4)C(C)C3)csc2C)cc1 (centres undefined)	u	16.4µM	x	x	x
COc1ccc(/C=C/C(=O)NC(=S)NNC(=O)c2cnccn2)cc1	2.91µM	5.17µM	n	u	u
COc1ccc(-c2csc(NC(=O)c3ccccc3F)n2)cc1	n	u	n	n	n
COc1ccc(CN(C)C[C@H]2OCCCC[C@@H](C)Oc3ccc(NC(=O)c4ccccc4)cc3C(=O)N([C@H](C)CO)C[C@@H]2C)cc1	u	u	n	n	n
CCOC(=O)c1ccc(-n2c(CCC(=O)O)ccc2-c2ccccc2)cc1O	n	n	x	x	x
Cc1nn(-c2ccc(C(=O)OC(C)C)cc2)c(C)c1[N+](=O)[O-]	n	25.9µM	n	n	n
Cc1ccc2[nH]c3c(=O)n(CC(=O)N(CCN(C)C)Cc4ccccc4)ncc3c2c1	u	23µM	x	x	x
C=C(C)COc1ccc2c(C)c(CCC(=O)NC3CC3)c(=O)oc2c1	18.4µM	u	n	n	n
Cc1cc(C)c2c(NC(=O)CCl)nn(C)c2n1	13µM	12µM	-98	u	u
O=C(C[C@@H]1C/C=C\C[C@H](NC(=O)OCC2c3ccccc3-c3ccccc32)C(=O)OC[C@H]2CCCN2C1=O)N[C@H](CO)Cc1ccccc1	4.6µM	5.2µM	n	n	n
Cc1ccc(CN2C(=O)C(Cc3ccccc3)Nc3ncnc(N4CCCCC4)c32)cc1 (centres undefined)	18.4µM	u	n	n	n
Fc1ccccc1N=C1NN=C(c2ccccc2)CS1	u	u	-90	u	13µM
Nc1[nH]c2cc([N+](=O)[O-])ccc2c1-c1ccccn1	15µM	u	n	u	n
CCN(C(=O)Cn1ncc2c(=O)oc3ccccc3c21)c1ccccc1F	n	u	x	x	x
COc1ccc(OCCOCCN2CCN(C)CC2)cc1	n	n	n	n	n

Source: PubChem BioAssay
